This passage reports Z-AUC results from PubChem BioAssay (NCATS).

The nature of this assay: qHTS drug screen for cell cycle checkpoint inhibitors in PARPi-resistant BRCA-mutant ovarian cancer cell lines. (AID 1963452). The note with it: PEO1/OlaR viability, CellTiter-Glo luminescence, 96 h; measured here: PEO4 Z-AUC; stronger effect = lower value. The method, boiled down: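 PEO1, PEO4 and PEO1/OlaR ovarian cancer cells, 600 per well, exposed 96 h at 37C to a dilution series. Viability read by CellTiter-Glo luminescence, normalized to DMSO and empty wells; activity summarized as Z-AUC.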
For orientation: Quantitative high-throughput screening tests each substance at several concentrations.
As to `O=C(c1ccccc1)c1ccc2n1CCC2C(=O)O` (stereo not given), the Z-AUC worked out at 0.897.

As for `Clc1ccc(C(Cn2ccnc2)OCc2ccc(Sc3ccccc3)cc2)c(Cl)c1` (stereo not given), the Z-AUC is -0.326.

`Cc1cc(O)c2c(c1)C(=O)c1cc(O)cc(O)c1C2=O`: the Z-AUC is 0.55.

For `S=c1nc[nH]c2nc[nH]c12`, the Z-AUC was -0.594.

For the molecule `CCCS(=O)c1ccc2nc(NC(=O)OC)[nH]c2c1` (stereo not given), the Z-AUC was 0.468.

Regarding `Cc1ccc(S(=O)(=O)NC(=O)NN2CC3CCCC3C2)cc1` (stereo not given), the Z-AUC is 1.09.

For the molecule `O=Nc1c(-c2c(O)[nH]c3cc(Br)ccc23)[nH]c2ccccc12`, the Z-AUC is -0.803.

Regarding `CC(=O)N1CCN(c2ccc(OC[C@H]3CO[C@](Cn4ccnc4)(c4ccc(Cl)cc4Cl)O3)cc2)CC1`, the Z-AUC came out at 0.494.

As for `CN(C)C(=O)[C@H](O)[C@H](Cc1ccccc1)NC(=O)c1cc2cc(Cl)ccc2[nH]1`, the Z-AUC was -0.0271.

In the case of `O=C(CCc1ccc(O)cc1)c1c(O)cc(O)cc1O`, the Z-AUC is -0.52.

Take `Cc1cccc(CN2CCN(C(c3ccccc3)c3ccc(Cl)cc3)CC2)c1` (stereo not given): the Z-AUC was -1.

`O=C(NOCC1CC1)c1ccc(F)c(F)c1Nc1ccc(I)cc1Cl`: the Z-AUC came out at 0.149.

On to `C[C@H](Cc1ccc(O)c(O)c1)[C@@H](C)Cc1ccc(O)c(O)c1`, for which the Z-AUC came to 0.729.

As to `CCN(CC)C(=S)SSC(=S)N(CC)CC`, the Z-AUC turned out to be 0.454.

Regarding `CCN(CC)CCOc1ccc(Nc2ncc3cc(-c4c(Cl)cccc4Cl)c(=O)n(C)c3n2)cc1`, the Z-AUC is -1.25.

On to `COCCCN1CCC(NC(=O)c2cc(Cl)c(N)c3c2OCC3)CC1`, for which the Z-AUC is 1.58.

Turning to `c1cnc2cc3c(cc2n1)C1CNCC3C1`, the Z-AUC is -0.403.

With `NC(=NCc1ccccc1)NC(=O)c1nc(Cl)c(N)nc1N`, the Z-AUC is -0.0693.

On to `CCOC(=O)C1=C[C@@H](OC(CC)CC)[C@H](NC(C)=O)[C@@H](N)C1`, for which the Z-AUC was 0.833.

Turning to `Cc1ccc(Nc2nccc(N(C)c3ccc4c(C)n(C)nc4c3)n2)cc1S(N)(=O)=O`, the Z-AUC was found to be 0.955.

In the case of `Nc1ncn([C@H]2C[C@H](O)[C@@H](CO)O2)c(=O)n1`, the Z-AUC is -0.207.

With `Clc1ccc2c(N3CCN(CCCN4CCN(c5ccnc6cc(Cl)ccc56)CC4)CC3)ccnc2c1`, the Z-AUC came to 0.795.

In the case of `COc1cc2c(N3CCN(C(=O)Nc4ccc(OC(C)C)cc4)CC3)ncnc2cc1OCCCN1CCCCC1`, the Z-AUC came to 1.1.

Regarding `O=c1cc(N2CCOCC2)oc2c(-c3ccccc3)cccc12`, the Z-AUC was found to be 0.809.

As to `Cc1cccc(-c2[nH]ncc2-c2ccc3ncccc3n2)n1`, the Z-AUC was 0.305.

For the molecule `Clc1ccc(C(Cn2ccnc2)OCc2c(Cl)cccc2Cl)c(Cl)c1` (stereo not given), the Z-AUC stood at 0.49.

Take `CC(C)c1ccc2c(c1)c(SC(C)(C)C)c(CC(C)(C)C(=O)O)n2Cc1ccc(Cl)cc1`: the Z-AUC came to 0.661.

`O=C(NCC1CCCCN1)c1cc(OCC(F)(F)F)ccc1OCC(F)(F)F` (stereo not given): the Z-AUC was -1.07.

In the case of `Oc1ccc2ccccc2c1SSc1c(O)ccc2ccccc12`, the Z-AUC came to 0.501.

As to `NCCCCNCCCN`, the Z-AUC stood at 0.641.

Consider `Nc1nc(N)c(N=O)c(OCC2CCCCC2)n1`, for which the Z-AUC was 0.22.

For `COc1ccccc1N1CCN(CCN(C(=O)C2CCCCC2)c2ccccn2)CC1`, the Z-AUC is 0.876.

Take `Oc1ccc(-c2nc(-c3ccc(F)cc3)c(-c3ccncc3)[nH]2)cc1`: the Z-AUC came out at 0.0892.

As to `O=C1NC(=O)C(c2ccccc2[N+](=O)[O-])=C1Nc1ccc(O)c(Cl)c1`, the Z-AUC is 0.349.

Consider `COc1cc(Nc2c(C#N)cnc3cc(OCCCN4CCN(C)CC4)c(OC)cc23)c(Cl)cc1Cl`, for which the Z-AUC came to 0.9.
